The structures appear in SMILES notation. Compounds without any hit were thinned out: in the full panel of roughly 83,000, 20% have a hit.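 Single-concentration screen, 48 h exposure, 96-well plates. Endpoint: percent growth. Below 10 = active.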 A number with no mark means an inactive call. The source made the active and inactive calls.

For the test, the system named is HCC-2998 colon. Description: NCI-60 one-dose screen, 48 h (100 = growth as untreated, 0 = no growth, -100 = all killed). Conditions: 10 µM. As for the experimental part: Growth inhibition of the HCC-2998 human tumor cell line is measured as a screen for anti-cancer activity. Cells are grown in 96 well plates and exposed to the test compound for 48 hours. Compounds are tested at a single concentration, which is 10^-5 M for most compounds. The reported endpoint is percent growth (GI% or GIPRCNT), where numbers from 0 - 100% represent growth inhibition, and numbers from -100% - 0 represent cell death. For example, a value of 40 represents 60% growth inhibition. A value of 0 means no net growth occurred over the course of the experiment. A value of -40 indicates 40% of cells at the beginning of the experiment died by the end of the experiment. A value of -100 means all cells are dead at the end of the experiment.
NCI-60 Human Tumor Cell Lines Screen was performed using the standard one-dose NCI protocol, which is described in more detail at https://dtp.cancer.gov/discovery_development/nci-60/default.htm.
Compounds with GIPRCNT values below 10 were considered active. Activity score was based on GIPRCNT using the following formula: […]
Score is 0 for GIPRCNT values of 100 or above, 50 for GIPRCNT values of 0, and 100 for GIPRCNT values of -100.
Regarding `COc1ccc(/C(=C/c2cc(OC)c(OC)cc2[N+](=O)[O-])C(=O)O)cc1`, the growth was 107%.
Regarding `COc1ccc(C2CC(c3ccc(-c4ccccc4)cc3)=NN2c2ccc(S(N)(=O)=O)cc2)cc1` (stereo not given), the growth is 58.2%.
On to `Nc1ccccc1NC(=O)CCCCCCC(=O)Nc1ccc2c(c1)/C(=C/c1ccc[nH]1)C(=O)N2`, for which the growth is 70.2%.
Turning to `CCc1ccc(Nc2cc(C)nc3nc(C)nn23)cc1`, the growth was -69.8% (active).
Regarding `COc1cccc(C(=O)NNc2nc(N3CCOCC3)nc(N3CCN(C(c4ccccc4)c4ccccc4)CC3)n2)c1`, the growth was 100%.
`Cc1ccc(C)c2c1sc1nc3n[nH]c(N)c3c(=N)n12`: the growth was 109%.
For the molecule `O=S(=O)(NC1c2ccccc2Oc2ccccc21)c1cc(Cl)ccc1Cl`, the growth was 99.1%.
With `Cc1cc(C(C)(C)CC(C)(C)C)ccc1OCCOCC[N+](C)(C)Cc1ccccc1`, the growth was -60.6% (active).
For `C[C@H](NC(=O)[C@@H]1CSSC[C@@H](NC(=O)Cc2nc3ccccc3cc2O)C(=O)NCC(=O)N1C)c1ccccc1`, the growth was 94.9%.
Regarding `COc1ccc(/C=C2\CCC3C(CCCC34OCCO4)C2=O)cc1` (stereo not given), the growth is 92.4%.
As to `CC1(C)Cc2c(cn(Cc3ccccc3)c2-c2ccccc2)-c2oncc21`, the growth is 104%.
Then `COc1cc(-c2cc(/C=C/C(C)=O)[nH]n2)cc(OC)c1OC`, with 103%.
Turning to `Oc1ccccc1-c1nnc(Cn2c(Cc3cccc4ccccc34)nc3ccccc32)o1`, the growth was 104%.
In the case of `Cc1[nH]nc2c(=S)[nH]c(=O)[nH]c12` it was 106%; in that of `Cc1ccc2c(c1)-c1cc(C)nn1-c1ccc(C#N)cc1O2`, 90%.
Take `C/C(=N\NC(=S)N1CCCC1)c1ccccn1`: the growth is 14.7%.
As for `COc1ccc(-c2oncc2-c2cc(OC)c3c(c2)OCO3)cc1`, the growth was 56%.
Regarding `Cc1nn2c(/C=C3/C(=O)Nc4ccc(Cl)cc43)c(-c3ccccc3)nc2s1`, the growth was 102%.
Then `COc1cc(C2CC(=O)Nc3c2c(C)nn3-c2nc3ccccc3[nH]2)cc(OC)c1O` (stereo not given), with 88.9%.
With `CC[C@@]1(C(N)=O)CC2C=CC1C2` (stereo not given in full), the growth was 108%.
Consider `COc1ccc(CSc2nc3cc(OC)c(OC)cc3c(=O)n2-c2ccc(OC)cc2OC)cc1`, for which the growth was 101%.
In the case of `CCc1cc2n(n1)-c1ncc(C(=O)OC)cc1Oc1ccccc1-2` it was 114%; in that of `COc1cc(C2C=C(c3ccc(Cl)c(Cl)c3)N=C3SC(C)=CN32)cc(OC)c1OC` (stereo not given), 90.7%.
For the molecule `Cc1ccc(C)c(S(=O)(=O)NC2c3ccccc3Oc3ccccc32)c1`, the growth is 104%.
`Fc1ccc2[nH]c3c(NCCCN4CCOCC4)ncnc3c2c1`: the growth is 75.4%.
In the case of `Cc1ccc(-n2c(-c3cc4c([nH]c5ccccc54)c(-c4cccc(O)c4)n3)n[nH]c2=S)cc1`, the growth is -52.5% (active).
As for `COc1ccc(-c2nc(-c3nc4ccc(C)cc4[nH]3)c3ccccn23)cc1`, the growth was 36.4%.
In the case of `C/C=C\COc1cc(C)c(Cl)cc1Cl`, the growth was 118%.
Turning to `CCCCc1ccc(NC(=O)N(CCCl)N=O)cc1`, the growth was 117%.
Turning to `Cc1cc(O)c(C2=NN(c3ccc(S(N)(=O)=O)cc3)C(c3ccc(N(C)C)cc3)C2)c(C)c1Cl` (stereo not given), the growth is 94.1%.
In the case of `COc1ccc(Nc2ccnc(N3CCN(c4ccnc5cc(Cl)ccc45)CC3)n2)cc1`, the growth was 15.8%.
Regarding `O=C(/C=C/c1ccc(Cl)cc1)c1ccc(Br)cc1`, the growth is 95%.
Regarding `CCCc1ccnc(NS(=O)(=O)c2ccc(N)cc2)n1`, the growth was 86.9%.
Regarding `O=C(CCc1ccccc1)N1CCN(C(=O)CCc2ccccc2)CC1`, the growth is 109%.
In the case of `O=C(Nc1cccc(Cl)c1)Nc1cc2ncncc2cc1OCc1cccc(F)c1` it was 35.7%; in that of `Oc1[nH]c2ccccc2c1/C=c1/cc2c(c(-c3ccc(C(F)(F)F)cc3)n1)=Nc1ccccc1-2`, 54.7%; in that of `COc1cc(-c2nc3ccccc3[nH]2)ccc1OCC(=O)N=Nc1c(O)[nH]c2ccccc12`, 96.1%.
As to `[O-]c1c[n+](-c2ccc(Cl)cc2)no1`, the growth is 101%.
Then `CCOC(=O)c1sc(NC(=O)c2cc(OC)c(OC)c(OC)c2)nc1C`, with 57.4%; and `C=CCOc1ccc2c(c1)CC=C1[C@@H]2CC[C@]2(C)C(=O)/C(=N/O)C[C@@H]12`, with 74.8%.

The record behind these values is PubChem BioAssay (NCI).
